Laboratory results from the supplement of paper PMC10849652.
The full data set covers some 7,900 targets. This sample favours those with a hit. About 0.6% of all pairs of compound and target were hits. Unmarked numbers belong to inactive results.

UniProt Q86UV5, sequence (Q86UV5 whole entry, looked up): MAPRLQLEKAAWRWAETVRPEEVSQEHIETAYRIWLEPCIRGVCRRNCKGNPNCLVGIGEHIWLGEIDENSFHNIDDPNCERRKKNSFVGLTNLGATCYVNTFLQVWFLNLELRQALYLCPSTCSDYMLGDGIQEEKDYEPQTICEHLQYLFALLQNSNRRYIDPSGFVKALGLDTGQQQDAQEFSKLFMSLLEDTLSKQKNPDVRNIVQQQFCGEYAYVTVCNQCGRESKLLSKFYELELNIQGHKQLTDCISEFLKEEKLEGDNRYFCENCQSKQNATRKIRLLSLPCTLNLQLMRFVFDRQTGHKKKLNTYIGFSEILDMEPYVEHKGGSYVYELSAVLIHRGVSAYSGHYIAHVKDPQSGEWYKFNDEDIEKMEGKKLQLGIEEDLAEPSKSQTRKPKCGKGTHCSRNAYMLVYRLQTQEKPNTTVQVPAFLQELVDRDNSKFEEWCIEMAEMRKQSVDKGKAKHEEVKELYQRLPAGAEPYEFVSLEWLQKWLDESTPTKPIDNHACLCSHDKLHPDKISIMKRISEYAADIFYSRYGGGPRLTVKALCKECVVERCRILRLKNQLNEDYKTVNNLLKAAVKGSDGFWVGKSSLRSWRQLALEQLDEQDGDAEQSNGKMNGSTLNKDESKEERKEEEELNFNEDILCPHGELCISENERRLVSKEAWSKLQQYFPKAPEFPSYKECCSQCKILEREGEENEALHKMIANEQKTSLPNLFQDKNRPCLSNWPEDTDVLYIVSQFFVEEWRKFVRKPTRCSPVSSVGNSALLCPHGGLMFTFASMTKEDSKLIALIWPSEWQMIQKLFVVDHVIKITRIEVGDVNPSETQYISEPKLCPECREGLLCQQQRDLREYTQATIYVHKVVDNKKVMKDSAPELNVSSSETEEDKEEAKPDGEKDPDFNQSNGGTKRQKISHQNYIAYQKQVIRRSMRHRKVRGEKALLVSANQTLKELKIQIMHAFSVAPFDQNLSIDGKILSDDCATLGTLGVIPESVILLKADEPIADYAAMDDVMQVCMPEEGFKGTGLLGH
UniProt Q96K49, sequence (Q96K49 whole entry, looked up): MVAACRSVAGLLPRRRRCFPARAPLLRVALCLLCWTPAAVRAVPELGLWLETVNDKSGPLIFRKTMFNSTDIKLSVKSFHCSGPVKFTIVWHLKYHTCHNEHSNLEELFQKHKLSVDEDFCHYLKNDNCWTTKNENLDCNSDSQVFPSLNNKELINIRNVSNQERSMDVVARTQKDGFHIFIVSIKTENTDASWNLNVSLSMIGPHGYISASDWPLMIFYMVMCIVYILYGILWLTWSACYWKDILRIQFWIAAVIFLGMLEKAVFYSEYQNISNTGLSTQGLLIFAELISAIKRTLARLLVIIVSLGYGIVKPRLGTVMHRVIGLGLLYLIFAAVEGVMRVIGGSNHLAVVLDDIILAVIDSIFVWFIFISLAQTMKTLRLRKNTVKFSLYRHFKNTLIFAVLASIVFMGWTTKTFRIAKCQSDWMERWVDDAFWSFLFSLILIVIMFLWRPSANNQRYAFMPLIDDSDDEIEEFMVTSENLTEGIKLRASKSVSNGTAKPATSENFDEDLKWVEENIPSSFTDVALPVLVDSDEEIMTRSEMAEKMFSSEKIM
UniProt O60701, sequence (O60701 whole entry, looked up): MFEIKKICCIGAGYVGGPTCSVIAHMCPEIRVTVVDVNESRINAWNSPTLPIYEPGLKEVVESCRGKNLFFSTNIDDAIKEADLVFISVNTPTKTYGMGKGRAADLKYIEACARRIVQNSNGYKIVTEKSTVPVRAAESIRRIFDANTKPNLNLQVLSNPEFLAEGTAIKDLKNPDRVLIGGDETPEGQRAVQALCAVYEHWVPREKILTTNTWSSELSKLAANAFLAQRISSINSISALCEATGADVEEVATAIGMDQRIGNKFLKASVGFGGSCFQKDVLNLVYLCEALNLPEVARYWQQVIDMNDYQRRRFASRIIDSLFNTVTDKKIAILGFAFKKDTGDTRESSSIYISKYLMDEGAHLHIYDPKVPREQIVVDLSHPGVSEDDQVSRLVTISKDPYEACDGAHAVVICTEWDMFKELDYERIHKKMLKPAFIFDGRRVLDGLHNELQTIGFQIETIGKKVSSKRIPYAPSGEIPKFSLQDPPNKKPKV
UniProt Q92890, sequence (Q92890 whole entry, looked up): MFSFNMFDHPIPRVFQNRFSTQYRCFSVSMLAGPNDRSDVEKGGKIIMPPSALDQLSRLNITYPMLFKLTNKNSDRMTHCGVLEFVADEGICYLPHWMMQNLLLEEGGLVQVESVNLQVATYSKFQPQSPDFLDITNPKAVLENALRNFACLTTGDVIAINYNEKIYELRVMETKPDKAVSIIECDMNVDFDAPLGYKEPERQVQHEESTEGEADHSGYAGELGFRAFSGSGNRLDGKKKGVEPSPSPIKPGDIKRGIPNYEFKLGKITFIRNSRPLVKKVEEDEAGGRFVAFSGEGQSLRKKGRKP
UniProt Q5VIR6, sequence (Q5VIR6 whole entry, looked up): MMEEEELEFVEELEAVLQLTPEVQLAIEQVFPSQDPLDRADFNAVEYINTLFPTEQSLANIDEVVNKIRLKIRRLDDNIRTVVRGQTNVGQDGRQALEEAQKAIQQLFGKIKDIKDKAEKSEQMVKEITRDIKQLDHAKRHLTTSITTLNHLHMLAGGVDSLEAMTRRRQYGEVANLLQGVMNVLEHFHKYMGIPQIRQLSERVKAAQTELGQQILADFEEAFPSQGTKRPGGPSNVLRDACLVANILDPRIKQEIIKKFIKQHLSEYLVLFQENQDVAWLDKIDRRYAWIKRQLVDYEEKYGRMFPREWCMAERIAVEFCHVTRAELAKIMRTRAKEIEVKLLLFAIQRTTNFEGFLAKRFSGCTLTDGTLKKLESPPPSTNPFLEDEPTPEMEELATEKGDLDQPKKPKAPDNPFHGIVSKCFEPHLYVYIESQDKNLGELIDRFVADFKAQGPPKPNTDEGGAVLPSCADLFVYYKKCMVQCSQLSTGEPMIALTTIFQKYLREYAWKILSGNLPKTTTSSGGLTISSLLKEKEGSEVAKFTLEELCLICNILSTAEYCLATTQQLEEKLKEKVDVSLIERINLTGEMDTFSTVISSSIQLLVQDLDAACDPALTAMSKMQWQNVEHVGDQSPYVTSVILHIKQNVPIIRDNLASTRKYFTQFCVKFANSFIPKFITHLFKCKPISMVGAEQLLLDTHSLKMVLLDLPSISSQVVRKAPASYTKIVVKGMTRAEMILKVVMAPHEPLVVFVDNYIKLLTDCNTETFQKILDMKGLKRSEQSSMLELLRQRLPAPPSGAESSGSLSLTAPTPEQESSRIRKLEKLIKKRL
UniProt O95801, sequence (O95801 whole entry, looked up): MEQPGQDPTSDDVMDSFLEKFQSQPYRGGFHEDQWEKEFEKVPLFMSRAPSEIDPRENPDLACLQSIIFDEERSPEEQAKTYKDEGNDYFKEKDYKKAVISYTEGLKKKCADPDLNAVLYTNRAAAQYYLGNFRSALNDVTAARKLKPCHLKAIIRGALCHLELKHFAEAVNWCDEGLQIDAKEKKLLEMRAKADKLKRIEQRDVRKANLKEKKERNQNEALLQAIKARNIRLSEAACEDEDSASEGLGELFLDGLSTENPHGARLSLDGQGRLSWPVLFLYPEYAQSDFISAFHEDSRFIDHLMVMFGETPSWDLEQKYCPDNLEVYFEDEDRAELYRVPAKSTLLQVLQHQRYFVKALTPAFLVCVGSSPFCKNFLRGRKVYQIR
UniProt Q9H6R7, sequence (Q9H6R7 whole entry, looked up): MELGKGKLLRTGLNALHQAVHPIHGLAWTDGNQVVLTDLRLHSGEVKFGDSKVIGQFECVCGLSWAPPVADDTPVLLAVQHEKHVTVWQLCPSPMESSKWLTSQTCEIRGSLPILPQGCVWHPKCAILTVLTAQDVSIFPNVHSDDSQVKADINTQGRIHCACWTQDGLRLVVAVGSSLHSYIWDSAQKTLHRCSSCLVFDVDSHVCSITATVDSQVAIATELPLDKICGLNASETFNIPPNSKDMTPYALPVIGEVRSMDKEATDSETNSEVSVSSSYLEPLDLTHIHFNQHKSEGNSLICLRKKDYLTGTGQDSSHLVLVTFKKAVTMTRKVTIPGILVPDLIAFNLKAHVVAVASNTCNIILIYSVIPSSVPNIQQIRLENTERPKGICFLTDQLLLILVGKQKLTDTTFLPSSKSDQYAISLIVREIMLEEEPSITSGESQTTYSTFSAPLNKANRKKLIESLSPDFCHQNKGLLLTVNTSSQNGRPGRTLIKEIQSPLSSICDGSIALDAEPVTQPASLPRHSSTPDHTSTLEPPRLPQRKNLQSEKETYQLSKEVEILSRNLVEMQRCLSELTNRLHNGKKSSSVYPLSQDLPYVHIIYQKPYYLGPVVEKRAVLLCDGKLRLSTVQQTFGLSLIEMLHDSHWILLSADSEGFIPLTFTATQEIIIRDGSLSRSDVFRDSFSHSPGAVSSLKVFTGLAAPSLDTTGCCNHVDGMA
UniProt A0PJW6, sequence (A0PJW6 whole entry, looked up): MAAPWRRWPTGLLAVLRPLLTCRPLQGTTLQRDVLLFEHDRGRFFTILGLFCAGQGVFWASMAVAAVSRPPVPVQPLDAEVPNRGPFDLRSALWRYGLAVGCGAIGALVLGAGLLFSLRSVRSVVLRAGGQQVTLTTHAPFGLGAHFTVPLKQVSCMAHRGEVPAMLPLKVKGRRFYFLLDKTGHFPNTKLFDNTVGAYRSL
UniProt O43396, sequence (O43396 whole entry, looked up): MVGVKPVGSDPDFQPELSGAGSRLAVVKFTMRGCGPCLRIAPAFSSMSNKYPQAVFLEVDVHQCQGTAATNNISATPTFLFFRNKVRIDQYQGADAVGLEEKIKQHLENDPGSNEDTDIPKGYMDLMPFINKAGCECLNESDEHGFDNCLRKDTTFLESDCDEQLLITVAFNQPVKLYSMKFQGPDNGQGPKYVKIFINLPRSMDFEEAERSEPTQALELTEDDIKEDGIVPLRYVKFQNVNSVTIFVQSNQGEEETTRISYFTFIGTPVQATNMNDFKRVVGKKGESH
UniProt Q9UL33, sequence (Q9UL33 whole entry, looked up): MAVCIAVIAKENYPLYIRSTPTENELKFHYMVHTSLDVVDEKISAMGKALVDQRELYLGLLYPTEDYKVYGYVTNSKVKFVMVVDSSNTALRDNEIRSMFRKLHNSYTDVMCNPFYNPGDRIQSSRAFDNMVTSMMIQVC

Each target was assayed with C1=CC(=C(C=C1Cl)C2=NC3=NC=CN=C3C(=N2)NC4=CC=NC=C4)F (assay: log2 fold change, soluble protein after heating vs DMSO (PISA); higher = thermal stabilisation; K562 cells, 10 uM, 30 min; active = over 0.2 and 3.5 SD of the protein, either way, in both replicates (recomputed)).
In short: (§1)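 For each measurement, 10 μM compound was applied for 30 min to K562 cells at 2×10^6 cells/mL. Aliquots were heated for 3 min across 48°C-58°C, pooled, and extracted in PBS with 0.5% NP-40 at 4°C; the supernatant after 21,000xg for 90 min was soluble protein. This was quantified by TMTpro 16plex LC-MS/MS with channel sums equalised, and thermal stability was reported relative to control samples from duplicates, on a log2 fold-change scale.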
WDR61 (UniProt Q9GZS3) gave a log2 fold change of 0.051. For USP3 (UniProt Q9Y6I4), the log2 fold change was 0.121. Work on TOMM20 (UniProt Q15388) yielded a log2 fold change of -0.013. In the case of TNPO2 (UniProt O14787), the log2 fold change is reported as 0.033. VPS11 (UniProt Q9H270) showed a log2 fold change of 0.015. With TMEM87B (UniProt Q96K49) the log2 fold change was -0.069. Work on TRIP10 isoform 2 (UniProt Q15642) yielded a log2 fold change of 0.112. In the case of TTI1 (UniProt O43156), the log2 fold change is reported as -0.015. With UFD1 isoform 1 (UniProt Q92890) the log2 fold change was 0.051. TRAPPC13 isoform 5 (UniProt A5PLN9) showed a log2 fold change of -0.028. With VTI1A (UniProt Q96AJ9) the log2 fold change was -0.037. For VPS52 (UniProt Q8N1B4), the log2 fold change was -0.029. In the case of TTC4 (UniProt O95801), the log2 fold change is reported as 0.016. TMTC3 (UniProt Q6ZXV5) gave a log2 fold change of 0.007. Target XPO5 (UniProt Q9HAV4) has a log2 fold change of 0.105. UTP3 (UniProt Q9NQZ2) showed a log2 fold change of -0.748. In the case of U2AF2 (UniProt P26368), the log2 fold change is reported as -0.013. With TRAPPC2L (UniProt Q9UL33) the log2 fold change was -0.037. For USP14 (UniProt P54578), the log2 fold change was 0.084. USP48 isoform 8 (UniProt Q86UV5) showed a log2 fold change of 0.14. Work on WDCP (UniProt Q9H6R7) yielded a log2 fold change of 0.058. For TMEM223 (UniProt A0PJW6), the log2 fold change was -0.018. In the case of TSC2 (UniProt P49815), the log2 fold change is reported as -0.104. For TRAPPC8 (UniProt Q9Y2L5), the log2 fold change was -0.012. VPS53 isoform 4 (UniProt Q5VIR6) gave a log2 fold change of 0.003. Target USO1 isoform 2 (UniProt O60763) has a log2 fold change of 0.051. Target UCHL5 (UniProt Q9Y5K5) has a log2 fold change of 0.005. TMEM268 isoform 3 (UniProt Q5VZI3) gave a log2 fold change of -0.166. Work on UBE4A isoform 2 (UniProt Q14139) yielded a log2 fold change of 0.083. In the case of TRABD (UniProt Q9H4I3), the log2 fold change is reported as -0.029. For TSG101 (UniProt Q99816), the log2 fold change was 0.051. In the case of TMEM189-UBE2V1 (UniProt I3L0A0), the log2 fold change is reported as 0.015. WDR41 (UniProt Q9HAD4) gave a log2 fold change of 0.128. For TXNL1 (UniProt O43396), the log2 fold change was 0.009. In the case of UGDH (UniProt O60701), the log2 fold change is reported as 0.128. TTC38 (UniProt Q5R3I4) gave a log2 fold change of 0.082.

What follows are targets tested with C1=CC(=CC=C1C2=NC3=C(N2)C=C(C=C3)C(=O)N)OC4=CC=C(C=C4)Cl in the same assay as above.
In short: as §1
For WDR61 (UniProt Q9GZS3), the log2 fold change was 0.027. For USP3 (UniProt Q9Y6I4), the log2 fold change was 0.004. TOMM20 (UniProt Q15388) showed a log2 fold change of 0.004. TNPO2 (UniProt O14787) gave a log2 fold change of -0.064. VPS11 (UniProt Q9H270) gave a log2 fold change of 0.005. TMEM87B (UniProt Q96K49) was tested, and the log2 fold change was 0.013. TRIP10 isoform 2 (UniProt Q15642) showed a log2 fold change of 0.094. For TTI1 (UniProt O43156), the log2 fold change was -0.045. UFD1 isoform 1 (UniProt Q92890) was tested, and the log2 fold change was -0.008. With TRAPPC13 isoform 5 (UniProt A5PLN9) the log2 fold change was -0.047. Target VTI1A (UniProt Q96AJ9) has a log2 fold change of -0.014. Work on VPS52 (UniProt Q8N1B4) yielded a log2 fold change of 0.067. In the case of TTC4 (UniProt O95801), the log2 fold change is reported as 0.005. With TMTC3 (UniProt Q6ZXV5) the log2 fold change was 0.023. XPO5 (UniProt Q9HAV4) gave a log2 fold change of -0.005. In the case of UTP3 (UniProt Q9NQZ2), the log2 fold change is reported as 0.063. For U2AF2 (UniProt P26368), the log2 fold change was 0.029. In the case of TRAPPC2L (UniProt Q9UL33), the log2 fold change is reported as -0.273. USP14 (UniProt P54578) showed a log2 fold change of -0.014. In the case of USP48 isoform 8 (UniProt Q86UV5), the log2 fold change is reported as -0.033. In the case of WDCP (UniProt Q9H6R7), the log2 fold change is reported as 0.065. With TMEM223 (UniProt A0PJW6) the log2 fold change was 0.002. Target TSC2 (UniProt P49815) has a log2 fold change of -0.297. For TRAPPC8 (UniProt Q9Y2L5), the log2 fold change was 0.027. VPS53 isoform 4 (UniProt Q5VIR6) gave a log2 fold change of -0.04. Target USO1 isoform 2 (UniProt O60763) has a log2 fold change of -0.028. UCHL5 (UniProt Q9Y5K5) was tested, and the log2 fold change was -0.024. TMEM268 isoform 3 (UniProt Q5VZI3) was tested, and the log2 fold change was 0.054. Work on UBE4A isoform 2 (UniProt Q14139) yielded a log2 fold change of -0.11. Target TRABD (UniProt Q9H4I3) has a log2 fold change of 0.016. TSG101 (UniProt Q99816) gave a log2 fold change of 0.027. Target TMEM189-UBE2V1 (UniProt I3L0A0) has a log2 fold change of 0.019. For WDR41 (UniProt Q9HAD4), the log2 fold change was 0.026. With TXNL1 (UniProt O43396) the log2 fold change was -0.031. UGDH (UniProt O60701) showed a log2 fold change of 0.023. Target TTC38 (UniProt Q5R3I4) has a log2 fold change of 0.072.
